Reference: a collection of fitness landscapes (doi:10.1016/j.celrep.2020.107928)
The full ranking holds about 81,000 sequences; the median of “one-hybrid fitness for binding NBS DNA” is about -0.1, and the highest 2% start at about 0.36. The full list was thinned out, with the highest values kept by preference.

B1: Caulobacter ParB omega fusion; a variant is named by its letters at X, in order, B8GW30 (parent)
chain: MESVVVGEPGMSEGRRGLGRGLSALLGEVDAAPAQAPGEQLGGSREAPIEILQRNPDQPRRTFREEDLEDLSNSIREKGVLQPILVRPSPDTAGEYQIVAGERAWRAAQRAGLKTVPIMVRELDDLAVLEIGIIENVQRADLNVLEEALSYKVLMEKFERTQENIAQTIGKSXSHVANXMRLLXLPDEVQSYLVSGELTAXHARAIAAAADPVALAKQIIEGGLSVRETEALARKAPNLSAGKSKGGRPPRVKDTDTQALESDLSSVLGLDVSIDHRGSTGTLTITYATLEQLDDLCNRLTRGI

Variants of: B1
Assay: one-hybrid fitness for binding NBS DNA (the Noc-binding site; scaled: cognate 1, non-cognate 0); higher = stronger binding
Settings: with NBS DNA site
Summary of the method: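 On M9-minus-histidine containing 0.1 mM IPTG and 5 mM 3-AT, E. coli USO cells with a HIS3 reporter, site 19 bp from the promoter, grew 48 hours at 37°C to select Caulobacter ParB libraries randomised at four specificity codons. Plasmids from before and after were Illumina-sequenced, with three replicate libraries pooled and variants under 10 reads left out. Fitness is the log change in variant-to-wild-type read ratio, rescaled against cognate and non-cognate.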

Variant	one-hybrid fitness for binding NBS DNA
QTCT	0.571
QSCT	0.386
SKPI	≤ 0.2
DYFM	≤ 0.2
LNNN	≤ 0.2
EHQL	≤ 0.2
GRLL	≤ 0.2
SFYC	≤ 0.2
IRNN	≤ 0.2
MQRC	≤ 0.2
NLPG	≤ 0.2
QKVS	0.32
QKVN	≤ 0.2
QKKR	1
DKKR	≤ 0.2
QKVR	0.423
QKKF	0.294
NTIC	≤ 0.2
EQRE	≤ 0.2
TGAR	≤ 0.2
GMCV	≤ 0.2
RLHH	≤ 0.2
RSHP	≤ 0.2
RSHS	0.47
RMHD	≤ 0.2
RLHP	≤ 0.2

Variant	one-hybrid fitness for binding NBS DNA
RPHS	≤ 0.2
RMHN	≤ 0.2
RLHS	0.462
RCHS	0.577
RMHS	0.486
RSHH	≤ 0.2
RFHS	0.275
CMKS	≤ 0.2
HSMS	≤ 0.2
YEDC	≤ 0.2
VNHL	≤ 0.2
HDMN	≤ 0.2
VQAT	≤ 0.2
RAHS	0.482
RKHD	≤ 0.2
RAHN	≤ 0.2
RKHS	0.624
RAHD	≤ 0.2
RKHN	≤ 0.2
FLVC	≤ 0.2
LRGC	≤ 0.2
IPDS	≤ 0.2
QPHR	≤ 0.2
QTHK	0.293
QCHR	0.742
QSHD	≤ 0.2

Variant	one-hybrid fitness for binding NBS DNA
QIHR	0.493
QTHR	0.877
QWHR	0.288
QIHC	≤ 0.2
QIHD	≤ 0.2
QSHR	0.578
QSHP	≤ 0.2
QTHM	0.296
QLFV	≤ 0.2
PASW	≤ 0.2
QHPW	≤ 0.2
TKDT	≤ 0.2
KAAR	≤ 0.2
VHKI	≤ 0.2
VRNY	≤ 0.2
SPES	≤ 0.2
PIPY	≤ 0.2
DLRT	≤ 0.2
HALK	≤ 0.2
LKPH	≤ 0.2
ECKC	≤ 0.2
PADW	≤ 0.2
EYHR	≤ 0.2
CRTW	≤ 0.2
QSPT	0.276
QAIT	0.291

Variant	one-hybrid fitness for binding NBS DNA
QTIT	0.522
QLIT	0.287
QPPT	≤ 0.2
QCPT	0.382
QTPH	≤ 0.2
QTPT	0.418
QTPP	≤ 0.2
RCQW	≤ 0.2
IHRR	≤ 0.2
QHVP	≤ 0.2
NHKR	0.202
DHKR	≤ 0.2
QHVR	0.379
QHKR	1.03
QHVS	0.221
LTLF	≤ 0.2
YIRF	≤ 0.2
KAST	≤ 0.2
GTAV	≤ 0.2
DPRR	≤ 0.2
DCRR	0.416
KTDR	≤ 0.2
KTYR	≤ 0.2
KMDR	≤ 0.2
KMYR	≤ 0.2
KKYR	≤ 0.2

Variant	one-hybrid fitness for binding NBS DNA
KKRR	0.47
KKDR	≤ 0.2
DSRR	≤ 0.2
KMRR	0.398
KTRR	0.541
QEHI	≤ 0.2
GLEC	≤ 0.2
KISR	≤ 0.2
NLTF	≤ 0.2
IPIE	≤ 0.2
AYRA	≤ 0.2
LADD	≤ 0.2
DHMR	≤ 0.2
RSEM	≤ 0.2
KIPV	≤ 0.2
AVRD	≤ 0.2
ISPK	≤ 0.2
CECG	≤ 0.2
HLGA	≤ 0.2
NQRR	≤ 0.2
KSRR	0.343
KHQR	≤ 0.2
KHRR	0.367
KCRR	0.46
KHYR	≤ 0.2
KQRR	0.416

Variant	one-hybrid fitness for binding NBS DNA
KPRR	≤ 0.2
KQYR	≤ 0.2
PLRA	≤ 0.2
YGEG	≤ 0.2
NPWT	≤ 0.2
YGMG	≤ 0.2
ETAK	≤ 0.2
RFQF	≤ 0.2
NMWY	≤ 0.2
NYHG	≤ 0.2
ANWC	≤ 0.2
AQQE	≤ 0.2
RPKH	≤ 0.2
RMKN	≤ 0.2
RMVS	0.29
RMKH	0.402
RCKH	0.403
RMKP	≤ 0.2
RMKD	≤ 0.2
RSKH	0.357
RMKS	0.598
CHSP	≤ 0.2
DPDC	≤ 0.2
